Luc counter: counter-screen: inhibitors of Kinase-Glo firefly luciferase; Kinase-Glo luciferase, ATP luminescence, 8 min; AID 1379; Potency, µM (titrated, usually from 38.3 µM), for inactives: at the top dose activity change, negative = inhibition, actives largely listed as inhibitors; hit rate 0.28% among 200,000; active = well fitted inhibition curve with a large enough effect; inconclusive = small, poorly fitted or top-dose-only effect; also: potency is read from the fitted curve at half-maximal effect; nearly all actives have a fitted effect of over 60% in size
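Substrate mix (final 50 mM imidazole pH 7.2, 50 mM KCl, 7 mM MgCl2, 10 uM ATP, 0.01% Tween 20, 0.05% BSA) plus pin-tool compound, then Kinase-Glo detection mix; 8 min ambient, luminescence read.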
IMPase inh: IMPase inhibition in cells | P97697 | CHO-M1 cells, IP1 accumulation, HTRF TR-FRET ratio | inhibition (IP1 accumulation), % at 46.1 µM | 120,000 tested, under 10 active | AID 901; active = well fitted curve in the direction sought with a large enough effect in the signal ratio, not every such curve was filed as active; inconclusive = small, poorly fitted or top-dose-only effect, or a change in a side signal; inactive = no such curve, though single readings can be large or run the other way; the % refers to the signal ratio;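 also: cells stimulated with carbachol in lithium chloride buffer; plate controls were DMSO basal wells for no effect and reference inhibitor wells for full effect; higher means more IMPase inhibition seen as more IP1 and lower FRET ratio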
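CHO-M1 cells (CHO stably expressing M1 receptor), compound up to 46 uM final, stimulated with carbachol (50 uM as added) in buffer with 50mM LiCl, pH 7.4, 30 min at 37C. Cytosolic IP1 read by TR-FRET; AC50 from Hill fits.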
PNC assembly inh: blocks assembly of the perinucleolar compartment. PC3M PTB-GFP, PNC prevalence imaging, 16 h; active compounds read low. activity change (PNC), negative = inhibition, % at 10 µM. hit rate 3.1% among 140,000. AID 2417;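 active = readout at or below -70, meaning at least 70% loss of cells showing the perinucleolar compartment, a nuclear body marking cancer cells; inconclusive = readout between -30 and a set limit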;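 also: plate controls were DMSO wells for no effect and camptothecin positive control wells for full effect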
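Compounds are pinned in duplicate onto adhered PC3M cells stably expressing GFP-tagged PTB and incubated 16 h at 37 C. Cells are then fixed, nuclei stained with Hoechst, and PNC-positive cells counted.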
ALDH1A1 inh: ALDH1A1 (human) enzyme inhibition; P00352; Purified ALDH1A1, NADH fluorescence, propionaldehyde substrate; Potency, µM (titrated, usually from 75.3 µM), for the others: top-dose activity, negative = inhibition, hits mostly inhibitors; hit rate 7.3% among 220,000;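 also: potency is read from the fitted curve at half-maximal effect; plate controls were no enzyme wells and a reference inhibitor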
Target sequence (P00352 whole entry, looked up): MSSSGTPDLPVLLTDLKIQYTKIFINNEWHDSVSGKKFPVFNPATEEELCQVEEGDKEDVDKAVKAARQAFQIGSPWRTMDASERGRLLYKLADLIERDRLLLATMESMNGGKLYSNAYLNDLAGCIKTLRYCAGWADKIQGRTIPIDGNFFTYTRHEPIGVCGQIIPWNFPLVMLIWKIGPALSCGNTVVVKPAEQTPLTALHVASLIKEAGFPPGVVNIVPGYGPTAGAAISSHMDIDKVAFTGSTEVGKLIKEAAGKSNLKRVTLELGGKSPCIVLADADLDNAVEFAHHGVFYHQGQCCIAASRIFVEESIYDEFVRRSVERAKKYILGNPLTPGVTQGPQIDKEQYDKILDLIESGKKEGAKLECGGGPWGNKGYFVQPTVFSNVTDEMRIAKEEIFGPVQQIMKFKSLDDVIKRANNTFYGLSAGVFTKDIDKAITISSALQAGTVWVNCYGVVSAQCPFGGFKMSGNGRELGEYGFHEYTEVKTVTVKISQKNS
LMNA splice mod: LMNA splicing modulation; HeLa LMNA splicing GFP/RFP minigene ratio, 48 h; Potency, µM (highest dose often 46.1 µM), without a hit: at the top dose ratio change, negative = inhibition, hits mostly inhibitors; hit rate 0.01% among 200,000; AID 1487; active = well fitted inhibition curve with a large enough effect in the signal ratio, with a control signal flat, not every such curve was filed as active; inconclusive = small, poorly fitted or top-dose-only effect, or effect the other way, or a change in a side signal; the % refers to the signal ratio; also: potency is read from the fitted curve at half-maximal effect
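S3 HeLa stable clones carrying a lamin A-EGFP splicing minigene plus DsRed2 were seeded at 600 cells/well in Opti-MEM with 2% FBS, pin-dosed and incubated 48 h at 37°C. Acumen cytometry (488 nm) gave the GFP/RFP total-intensity ratio.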
HPGD inh: inhibitors of human 15-hydroxyprostaglandin dehydrogenase (HPGD); hit rate 4.3% among 150,000; purified HPGD, NADH fluorescence kinetic, PGE2 substrate; Potency, µM, for the others: top-dose activity change, negative = inhibition, actives largely listed as inhibitors; also: potency is read from the fitted curve at half-maximal effect
Target sequence (P15428 whole entry, looked up): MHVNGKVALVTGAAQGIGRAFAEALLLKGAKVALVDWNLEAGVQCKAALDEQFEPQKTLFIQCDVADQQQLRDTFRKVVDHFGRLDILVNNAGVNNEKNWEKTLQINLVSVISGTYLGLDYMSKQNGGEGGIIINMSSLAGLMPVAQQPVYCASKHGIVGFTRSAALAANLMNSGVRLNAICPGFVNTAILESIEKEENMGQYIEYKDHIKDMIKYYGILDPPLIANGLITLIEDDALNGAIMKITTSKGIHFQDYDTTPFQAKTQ
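NADH formation kinetics: reaction with 30 uM PGE2 and 1 mM NAD+ (final), 20 nM enzyme, Tris-HCl pH 8 with Tween 20, after 15 min compound preincubation at room temperature. Fluorescence change, last versus first of five reads.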
* marks the source's active call; other numbers are inactive results; ? = inconclusive; nt = no result given; [ ] = remark or other dose. An excerpt weighted towards active compounds, which were near 10% of everything screened. Unless noted, calls follow the shape of the dose curve; as a rule, active = well fitted inhibition curve with a large enough effect (not every such curve was filed as active); inconclusive = small, poorly fitted or top-dose-only effect, or another doubt; inactive = no such curve, though single readings can be large or run the other way. Unless noted, % is scaled to controls: 0 for no effect and ±100 for the full control effect.

SMILES	Luc counter	IMPase inh	PNC assembly inh	ALDH1A1 inh	LMNA splice mod	HPGD inh
Cc1ccc(-c2nc3ccccc3s2)cc1NC(=S)NC(=O)c1ccccc1	-9%	2	23	10µM*	-2%	-12%
Cc1nc(NCC2CCCO2)c2nnn(Cc3c(F)cccc3Cl)c2n1 (stereo not given)	2%	nt	nt	?	?	nt
CCCOc1ccc(C(=O)N2CCCC2C(=O)O)cc1 (stereo not given)	4%	5	36	-3%	13%	-7%
CC1CCCN(C(C(=O)NC2CCCCC2)c2cc3c(cc2[N+](=O)[O-])OCO3)C1 (stereo not given)	-3%	nt	18	3%	-4%	32µM*
Cc1ccc(NC(=O)CCCn2c(=O)c3cccn3c3ccccc32)cc1C	nt	nt	nt	nt	-15%[46 µM]	nt
Cc1ccc(N2C(N)=C(C#N)C(c3cccs3)C3=C2CC(C)(C)CC3=O)cc1 (stereo not given)	0%	11	20	?	?	?
Cc1ccc(NC(=O)CSc2nc(N)c3c4c(sc3n2)CSC(C)(C)C4)cc1	-5%	nt	-93*	-11%	?	-29%
NNC(=O)c1cnn(-c2ccccc2)c1-n1cccc1	-1%	nt	nt	0.71µM*	?	nt
O=C(CN(C(=O)c1cc2c(s1)CCC2)C1CCCC1)NCc1cccs1	11%	9	-27	16µM*	7%	-6%
COCCNc1nc2c(c(=O)n(C)c(=O)n2C)n1Cc1cccc(C)c1	-1%	3	-2	2%	?	1%
Cc1cc(C(=O)OCC(=O)N2CC(C)OC(C)C2)ccc1[N+](=O)[O-] (stereo not given)	-1%	nt	nt	?	-5%[46 µM]	nt
CCOC(=O)C(NC(=O)CCl)(Nc1sc(C)c(CC)c1C#N)C(F)(F)F (stereo not given)	-4%	nt	?	-1%	?	-8%
C=CCN1c2ccccc2[C@]23C[C@@H](C(=O)OC)N(S(=O)(=O)c4ccc(C#N)cc4)C2=NC(C(=O)OC)=C(C(=O)OC)[C@H]13	-2%[7.66 µM]	nt	nt	-3%[13.5 µM]	?	-4%
C1CCC(NC(=NC2C3CC4CC(C3)CC2C4)N2CCOCC2)CC1 (stereo not given)	nt	nt	nt	0%	nt	nt
CN(C)c1nc(N2CCN(c3ccccc3)CC2)c(C#N)c(=O)o1	12%	-1	-22	?	-11%	16µM*
O=C1CCC=C1C(O)c1ccc(Cl)cc1 (stereo not given)	1%	nt	nt	-8%	nt	-5%
CCc1c(C)nc2c(C)cccc2c1SCCC#N	0%	nt	nt	7.9µM*	nt	nt
Cc1cnc(CNc2ncncc2-c2cccnc2)cn1	nt	nt	nt	3%	-2%	nt
COc1ccc(NC(=O)C2CCN(C(=O)c3cccs3)CC2)c(OC)c1	-6%	-5	-8	2%	3%	1%
COc1cc(/C=N/NC(=O)CCC(=O)NCc2ccccc2)cc(OC)c1OC	-5%	nt	12	2%	?	-6%
COc1ccc(/C=C/C2=CC(C)(C)NC(=S)N2)cc1OC	-1%	nt	nt	7.9µM*	0%[9.22 µM]	nt
CCCCC/C=C\C=C\[C@H](O)CCCCCCCC(=O)O	nt	nt	nt	8%	nt	nt
O=S1(=O)CC=C(CSC(=S)NC2CCS(=O)(=O)C2)C1 (stereo not given)	-1%	nt	nt	19µM*	-8%[46 µM]	nt
CCOC(=O)C(CSCC(=O)c1ccc(Cl)cc1)NC(=O)OC(C)(C)C (stereo not given)	-4%	3	19	20µM*	8%	-9%
CCn1c2ccc(F)cc2c2nnc(NN)nc21	1%	2	-29	7.1µM*	-12%	-11%
SMILES	Luc counter	IMPase inh	PNC assembly inh	ALDH1A1 inh	LMNA splice mod	HPGD inh
COc1cccc(CNc2ccc(N3CCC(C)CC3)cc2)c1OC	1%	nt	-18	13µM*	-20%	-6%
Cc1cccc(C(=O)O/N=C(\c2ccccc2)c2cccnc2)c1	-1%	nt	-3	16µM*	-13%	-21%
CC[n+]1c(/C=C/N(C)c2ccccc2)oc2ccc(F)cc21	1%	nt	45	14µM*	?	-3%
COc1cc(OC)cc(N(C(=O)c2ccco2)C(C(=O)NC2CCCC2)c2ccc(N(C)C)cc2)c1 (stereo not given)	-4%	6	6	?	6%	1%
Cc1onc(-c2ccccc2)c1C(=O)N/N=C/c1cccc(O)c1	15%	nt	?	0%	?	28µM*
O=C(/C=C/c1ccc(F)cc1)NCCC1=CCCCC1	5%	1	106	-12%	1%[0.0737 µM]	-20%
COc1ccc(N/C=C/C(=O)C(C)(C)C)cc1	4%	nt	nt	2%	nt	nt
Cc1ccc(-n2ncc(C(=O)NCc3ccco3)c2C2CCN(C(=O)OC(C)(C)C)CC2)cc1C	nt	nt	nt	nt	-9%[46 µM]	nt
CCn1c(O)c(N=NC(=O)CNC(=O)/C=C/c2ccco2)c2ccccc21	-1%	11	-92*	?	-18%	-23%
O=C1C2CC=CCC2C(=O)N1c1ccc(N2CCN(c3ccccn3)CC2)c([N+](=O)[O-])c1 (stereo not given)	1%	nt	nt	18µM*	nt	nt
COc1cc(-c2cc(=O)c3c(O)c(OC)c(OC)c(O)c3o2)ccc1O	nt	nt	nt	28µM*	nt	nt
Cc1ccc(NC(=O)CCC(=O)NNC(=S)Nc2ccccc2)c(C)c1	-1%	nt	nt	8.9µM*	?	nt
COc1ccc(-c2nc(CCNC(=O)Cc3ccc(F)cc3)cs2)cc1	nt	nt	nt	nt	-2%[46 µM]	nt
COc1ccc(NC(=O)COCc2cc(-c3ccc4c(c3)OCO4)on2)cc1	nt	nt	nt	nt	28%[46 µM]	nt
CCN(CC)S(=O)(=O)N1CCC(C(=O)NCCN2CCOCC2)CC1	-7%	0	-7	10µM*	7%	-15%
C=C(C)[C@]12C[C@@H](C)[C@@]34OC(Cc5ccccc5)(O[C@@H]1[C@@H]3C=C(COC(=O)Cc1cc(OC)c(O)cc1I)C[C@]1(O)C(=O)C(C)=C[C@@H]41)O2	1%[39.9 µM]	nt	nt	-4%	nt	-11%
Cc1ccc(Nc2nc3ccccc3c3nncn23)cc1C	nt	3	nt	nt	nt	nt
O=C1C2C(C(=O)N1/N=C/c1cc([N+](=O)[O-])ccc1O)C1C=CC2C12CC2 (stereo not given)	-6%	-13	7	?	2%	-22%
COC(=O)[C@@H]1C[C@@]2(O)[C@@H](O)[C@@H](O)[C@@H](O)C[C@H]2N1Cc1ccc(N2CCOCC2)cc1	-7%	nt	nt	3%	nt	-7%
CCCC(=O)Nc1ccccc1-c1nnn(CC(=O)Nc2ccc(OC)cc2)n1	0%	-1	-81*	15%	?	-5%

Screening results: PubChem, National Center for Advancing Translational Sciences (NCATS)
